Results taken from PubChem BioAssay AID504408 (Broad Institute, 2011).
Among all 300,000 compounds or so, about 5,200 (1.7%) were called active. For the sample, actives were picked, then their nearest neighbours and some compounds at random. Unmarked numbers belong to inactive results.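 How the source made its calls: active means mean replicate activation of at least 50% with a set share of replicates each reaching 50%; inconclusive means only one of those two conditions met; inactive means mean below 50% and too few replicates reaching it.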

Experiment: HSF-1 response element luciferase induction – NIH3T3-HGL cells, MG132 stress, luminescence, single point, primary screen (AID 504408);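 further: 0% = median of the neutral control wells and 100% = twice that signal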
Conditions: NIH3T3-HGL HSF-1 luciferase reporter, MG132, 8 h; at 9 µM; hits give high values; 100% = twice DMSO control signal

Compound | activation
CCCn1c(CCNc2nc(-c3ccc(OC)cc3)cs2)nc2ccccc21 | 3.73%
Cc1ccc(C)c(OCCC(=O)Nc2cccc(S(=O)(=O)N3CCCC3)c2)c1 | -4.4%
COc1ccc(C2CC(c3ccc([N+](=O)[O-])cc3)=NN2C(C)=O)cc1 (centres undefined) | 22%
CCOc1ccc2ccccc2c1/C=N/NC(=O)c1c(C)cc(C)[nH]c1=O | 23.9%
CC1(C)C/C(=N/Nc2ccc([N+](=O)[O-])cc2[N+](=O)[O-])C(C)(C)O1 | -1.15%
CCC(c1nnnn1Cc1ccco1)N(CCc1ccccc1)Cc1cc2ccc(OC)cc2[nH]c1=O (centres undefined) | 9.84%
Cc1ccc(Cn2c(C)nc3c(c2=O)c2nc4ccccc4nc2n3Cc2ccco2)cc1 | 100% (active)
Cc1nc(C)c(C(=O)N(c2ccc(C)c(C)c2)C(C(=O)NCc2ccco2)c2ccccc2)s1 (centres undefined) | -5.39%
CCCCn1c(N)c(N(CC(C)C)C(=O)CN(C)S(=O)(=O)c2ccc(F)cc2)c(=O)[nH]c1=O | -2.61%
O=C(CSc1nc2ccc([N+](=O)[O-])cc2[nH]1)c1ccc(Cl)cc1 | 9.88%
CCCSc1nc2[nH]ncc2c(=O)[nH]1 | -12.9%
Cc1ccc(O)c(CNc2nc3ccccc3[nH]2)c1 | 83.1% (active)
Cc1cc(C)cc(OCC(=O)O/N=C(\N)Cc2ccc([N+](=O)[O-])cc2)c1 | 59.9% (active)
Cc1cccc(Nc2nc3c(S(=O)(=O)c4ccccc4)nnn3c3ccccc23)c1C | 8.48%
Cc1ccc(C)c(-c2nnc(NC(=O)CS(=O)(=O)c3ccccc3)o2)c1 | -10.1%
COc1ccc(C(=O)NCC2CCCN2S(=O)(=O)c2cccs2)cc1OC (centres undefined) | -9.4%
O=c1oc2ccccc2cc1-c1csc(Nc2ccc(O)cc2)n1 | 125% (active)
COc1cc(SC)ccc1C(=O)Nc1nc(C)cs1 | -71.7%
COc1ccc(NC(=O)CN(C)C(=O)CC2CCCCC2)cc1 | 0.174%
O=C(c1ccc(Cl)c(S(=O)(=O)N2CCCCC2)c1)N1CCCCCC1 | -11.6%
Cc1ccc(-n2nc3ccc(NC(=O)/C=C/c4ccco4)cc3n2)cc1C | 21.6%
CCOc1ccc(C(C)=O)cc1COC(=O)CN1C(=O)NC2(CCCC2)C1=O | -13.7%
COc1ccc(NC(=O)CN(C)C(=O)c2ccc(NC3CC3)c([N+](=O)[O-])c2)cc1 | 5.08%
CC1(C)O[C@@H]2CC3C4C[C@H](F)C5=CC(=O)C=CC5(C)C4C(O)CC3(C)[C@]2(C(=O)CO)O1 (some centres undefined) | -43.8%
O=C(O)c1cc(Cl)c(Cl)cc1C(=O)Nc1cccc2ncccc12 | 56.4% (active)
O=C1CC(c2ccccc2)CC(O)=C1C=NCCN1CCOCC1 (centres undefined) | -5.8%
C=CS(=O)c1sc(Cl)c(N2CCOCC2)c1[N+](=O)[O-] (centres undefined) | 103% (active)
O=C(NN1CCOCC1)c1cccc(F)c1 | 13.3%
COc1ccc2[nH]cc(/C=C(/C#N)S(=O)(=O)c3ccccc3)c2c1 | 0.918%
